# Compound activity: PubChem BioAssay, Sanford-Burnham Center for Chemical Genomics
# Most compounds without a hit are left out; they make up all but 31% or so of the library.
# CYP2C19 inhib = human CYP2C19 inhibition; P33261; CYP2C19 Supersomes, luciferin-H EGE luminescence, 30 min; inhibition, % at 5 µM; 96,000 tested, 21% active;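 active means CYP2C19 inhibition above a set limit at 5 µM in the primary screen, cut at about 50% in these data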;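 further: plate controls were negative control wells for no effect and 2.5 mM tranylcypromine positive control for full effect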
# CYP2C9 inh = blocks human cytochrome P450 2C9; 96,000 tested, 20% active; inhibition, % at 5 µM; CYP2C9 Supersomes, luciferin-H conversion, luminescence; P11712;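 active means blocking of liver enzyme CYP2C9 beyond about 50% at 5 µM, limit read from the data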
# Target sequence (P11712 whole entry, looked up): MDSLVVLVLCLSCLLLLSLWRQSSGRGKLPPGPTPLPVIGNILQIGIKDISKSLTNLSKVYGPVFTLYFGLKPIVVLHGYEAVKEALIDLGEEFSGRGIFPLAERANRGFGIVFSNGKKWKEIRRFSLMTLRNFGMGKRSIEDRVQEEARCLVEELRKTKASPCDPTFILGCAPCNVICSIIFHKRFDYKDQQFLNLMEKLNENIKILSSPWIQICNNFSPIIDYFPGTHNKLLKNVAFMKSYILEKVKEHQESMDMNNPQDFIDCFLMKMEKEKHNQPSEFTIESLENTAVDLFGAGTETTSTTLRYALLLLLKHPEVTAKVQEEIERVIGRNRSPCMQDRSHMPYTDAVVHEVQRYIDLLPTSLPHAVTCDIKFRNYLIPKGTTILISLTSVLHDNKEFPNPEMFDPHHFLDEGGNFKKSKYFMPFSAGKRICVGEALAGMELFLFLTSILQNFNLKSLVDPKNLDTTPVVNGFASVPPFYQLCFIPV
# CYP2C9 act = CYP2C9 (human) activation | P11712 | recombinant CYP2C9, luciferin-H conversion, luminescence; active compounds read high; factor 1 = untreated enzyme, 0 = blocked | activation factor at 5 µM | 96,000 tested, 1.4% active;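 active means activation factor of 2 or more for CYP2C9 at a 5 µM dose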;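 further: 0 = sulfaphenazole-blocked wells and 1 = vehicle-only wells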
# CYP2C19 act = increases human CYP2C19 enzyme activity; P33261; recombinant CYP2C19, luciferin-H EGE luminescence; active compounds read high; 0 = fully inhibited enzyme, 1 = untreated enzyme; activation factor at 5 µM; 96,000 tested, under 10 active; AID 1025;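 active means activation factor of at least 2 at 5 µM in the primary screen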;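 further: 0 = wells with 2.5 mM tranylcypromine and 1 = vehicle-only wells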
# Starred values were filed as active, the others as inactive.
SMILES,CYP2C19 inhib,CYP2C9 inh,CYP2C9 act,CYP2C19 act
COc1cccc(NC(=O)c2cn(C)c(=O)c3cc(OC)c(OC)cc23)c1,-6.5,17.7,0.8,1.1
NC(=O)C1CCN(C(=O)c2cc(S(=O)(=O)N3CCOCC3)c(Cl)cc2Cl)CC1,4.1,-0.4,1,1
CN(C)c1nc(SCc2ccccc2)nc(N2CCOCC2)n1,32.6,9.3,0.9,0.7
CCOC(=O)C1C(=O)C(C(C)=O)C(=O)CC1CC(C)SCC (stereo not drawn),-23.5,29.9,0.7,1.2
O=C(Nc1ccccc1)c1cc(S(=O)(=O)N2CCOCC2)cs1,31.3,46.6,0.5,0.7
CCOc1ccc2[nH]c(=O)c(CN(Cc3ccco3)Cc3nnnn3Cc3ccccc3)cc2c1,31.3,50.2*,0.5,0.7
CSc1cc(-c2ccc(Cl)cc2)c(C(=O)NN)s1,69.9*,65.3*,0.3,0.3
CC(=O)N1CCN(CCN=CC2=C(O)CC(c3ccco3)CC2=O)CC1 (stereo not drawn),-15.9,5.9,0.9,1.2
COc1ccc2c(c1)N(C)/C(=C1/SC(=NCc3ccccc3)N(c3ccccc3)C1=O)S2,8.2,35.9,0.6,0.9
CC(=O)OC(C(=O)Nc1ccccc1)C(C)S(=O)(=O)c1ccccc1 (stereo not drawn),65.4*,32.2,0.7,0.3
COc1ccccc1N(CC(=O)NC1CCCCC1)C(=O)CCC(=O)Nc1ccccn1,64.1*,60.3*,0.4,0.4
CCCc1cc(=O)[nH]c(SCc2cccc(C)c2)n1,21.3,43.7,0.6,0.8
O=C(CSc1nnc(-c2ccc(O)cc2)n1Cc1ccco1)c1cccs1,65.2*,78.5*,0.2,0.3
O=C(c1ccco1)N1CCN=C1SCc1ccc(F)cc1,-11.7,9.7,0.9,1.1
CC1CCN(C(c2ccc(N(C)C)cc2)c2nnnn2Cc2ccccc2)CC1 (stereo not drawn),34.2,6.1,0.9,0.7
O=C(Nc1ccc(O)cc1)C1CCCN1S(=O)(=O)c1ccc(F)cc1 (stereo not drawn),2.7,-61.1,1.6,1
CCN1CCN(C(=O)c2cn(CCOC)c(=O)c3c2c2ccccc2n3C)CC1,2.4,0.1,1,1
COC(=O)C1=C(C)NC(C)=C(C(=O)OC)C1c1ccc(N(C)C)cc1,83.8*,70.4*,0.3,0.2
O=C(CSc1ncn(-c2ccccc2)n1)Nc1nccs1,55.8*,20.9,0.8,0.4
CC1(C(=O)NC2CCCC2)CCC(=O)N1Cc1ccccc1Cl (stereo not drawn),14.1,-125.0,2.3*,0.9
Nc1ccc2nc(-c3ccccc3)sc2c1,71.6*,50.8*,0.5,0.3
CC(c1ccco1)N(C(=O)c1ccc(Cl)s1)c1ccccn1 (stereo not drawn),88.6*,58.7*,0.4,0.1
Cc1c(C(N)=O)sc2ncn(CC(=O)N3CCC(C)CC3)c(=O)c12,16.4,77.0*,0.2,0.8
CCOC(=O)C1CCCN(Cc2sccc2C)C1 (stereo not drawn),48.5,3.9,1,0.5
O=C(N/N=C/c1ccncc1)/C(=C/c1ccccc1)NC(=O)c1ccccc1,51.0*,78.7*,0.2,0.5
SMILES,CYP2C19 inhib,CYP2C9 inh,CYP2C9 act,CYP2C19 act
COc1cc(C(=O)OCC(=O)c2cc(C)n(C)c2C)cc(OC)c1OC,58.5*,-148.1,2.5*,0.4
Cn1nnnc1SCC(=O)N1CCN(c2ccc(Cl)cc2)CC1,-11.4,25.8,0.7,1.1
CCC(=O)NC(c1ccc([N+](=O)[O-])cc1)c1c(O)ccc2ccccc12 (stereo not drawn),94.4*,54.3*,0.5,0.1
O=C(NCc1ccco1)C12CN(Cc3ccccc3)CC1C(c1ccc([N+](=O)[O-])cc1)=NO2 (stereo not drawn),18.4,17.7,0.8,0.8
COc1ccc2c(c1[N+](=O)[O-])CCC/C2=N/OC(=O)c1cccc2ccccc12,8.5,-96.2,2*,0.9
C/C(N)=C(/C#N)C(=O)COC(=O)COc1ccc(Cl)cc1,20.5,-5.2,1.1,0.8
CCOC(=O)N1CCN(C(=O)C2CCN(S(=O)(=O)c3cc(Cl)ccc3Cl)CC2)CC1,51.4*,-143.0,2.4*,0.5
O=C(CSc1c[nH]c2ccccc12)N1CCOCC1,84.4*,9.9,0.9,0.2
CCOC(=O)C1C(=O)C=C(c2ccc(C)cc2)CC1c1ccco1 (stereo not drawn),53.6*,79.5*,0.2,0.5
CCc1ccc(C(=O)COc2ccc(NC(C)=O)cc2)cc1,87.5*,77.3*,0.2,0.1
COc1ccc(OC)c(NC(=O)CNC(=O)Cn2ccc3ccccc3c2=O)c1,12.1,39.4,0.6,0.9
CC1CCCCN1C(=O)CSc1nc2cc3c(cc2c(=O)n1Cc1ccc2c(c1)OCO2)OCO3 (stereo not drawn),48.7,51.5*,0.5,0.5
COc1ccc(Br)cc1C(=O)Nc1ccccc1-c1ccccc1,31.3,16.9,0.8,0.7
COc1ccccc1C(=O)NC(C)c1ccccc1 (stereo not drawn),55.6*,-140.1,2.4*,0.4
COc1ccccc1-c1cc2nc(C)c(CCC(=O)NCc3ccco3)c(C)n2n1,36.5,32.2,0.7,0.6
CCCCn1nc2cc(C(=O)NCCc3cccs3)ccc2c1OCC,61.4*,52.9*,0.5,0.4
Cc1ccccc1N1CCN(c2ncnc3scc(-c4cccs4)c23)CC1,27.9,48.4,0.5,0.7
CCCCC(=O)Nc1cccc2c1C(=O)N(c1ccccc1)C2=O,50.9*,66.9*,0.3,0.5
CCN(CC)S(=O)(=O)c1cccc(C(=O)OCC(=O)Nc2ccccc2OC(F)F)c1,84.3*,88.1*,0.1,0.2
CCc1ccc(OCC(=O)Nc2cc(S(=O)(=O)CC)ccc2O)cc1,3.3,78.7*,0.2,1
Cc1ccc(C(=O)c2cn[nH]c2-c2cc(Cl)ccc2O)cc1,95.7*,79.8*,0.2,0
Cc1ccc(S(=O)(=O)CC#CCOC(=O)c2ccc([N+](=O)[O-])cc2)cc1,23.9,34.0,0.7,0.8
COc1ccc(NC(=O)CSc2nc3sc(C)c(C)c3c(=O)n2Cc2ccco2)cc1,61.5*,78.9*,0.2,0.4
CCCCCc1nc2c(C#N)c(-c3ccc(Cl)cc3)ccn2n1,12.0,57.9*,0.4,0.9
COC(=O)c1ccc(NC(=O)N2CCC(O)(c3cccnc3)CC2)cc1,-2.1,-7.8,1.1,1
SMILES,CYP2C19 inhib,CYP2C9 inh,CYP2C9 act,CYP2C19 act
COc1ccccc1N(C(=O)CNS(=O)(=O)c1ccccc1)C(C(=O)NCc1ccco1)C(C)C (stereo not drawn),23.0,34.0,0.7,0.8
COc1ccccc1N1CCN(C(=O)c2nn(-c3ccccc3OC)c(=O)c3ccccc23)CC1,49.3,57.8*,0.4,0.5
O=C(Nc1ccccc1SCC1CSc2nc3ccccc3c(=O)n21)c1ccccc1Cl (stereo not drawn),43.4,15.6,0.8,0.6
COc1ccc(OC)c(NC(=O)CSC2=NCCS2)c1,42.1,5.1,0.9,0.6
COc1ccc(CSc2nnnn2C)cc1[N+](=O)[O-],30.0,0.1,1,0.7
CS(=O)(=O)NCCCNc1c(Cl)cccc1[N+](=O)[O-],27.0,-14.4,1.1,0.7
O=C(NCCN1CCOCC1)N1CCOCC1,36.4,30.4,0.7,0.6
Cc1sc(NC(=O)c2cccs2)nc1-c1ccccc1,-5.8,3.9,1,1.1
CC(Sc1nnc(-c2cccs2)n1-c1ccccc1)C(=O)NCc1ccc2c(c1)OCO2 (stereo not drawn),74.7*,93.2*,0.1,0.3
Cc1cc(NC(=O)CSc2nc3ccccc3n2CC(=O)N2CC(C)CC(C)C2)no1 (stereo not drawn),9.9,26.7,0.7,0.9
